CBX7 AlphaScr: blocks human CBX7 binding to H3K27me3 peptide; AlphaScreen His6-CBX7 / biotin-H3K27me3 peptide binding; stronger effect = lower value; normalised signal (fraction of DMSO) (no concentration beside the values); 1.1% of 66,000 active; in the data active means normalised signal below about 0.5
Target sequence (O95931 whole entry, looked up): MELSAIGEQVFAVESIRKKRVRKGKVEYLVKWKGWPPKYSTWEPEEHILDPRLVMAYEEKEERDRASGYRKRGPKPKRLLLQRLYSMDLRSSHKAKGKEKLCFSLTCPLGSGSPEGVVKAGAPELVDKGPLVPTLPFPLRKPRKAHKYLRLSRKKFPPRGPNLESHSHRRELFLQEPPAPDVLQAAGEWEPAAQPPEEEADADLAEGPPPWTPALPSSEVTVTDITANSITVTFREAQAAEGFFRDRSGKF
* = called active by the depositor. This is one part of a sample in which hits are shown more often than they occur.

SMILES | CBX7 AlphaScr
Cc1ccc(NC(=O)C2(N(C)C(=O)Cc3nc(N)n[nH]3)CCCCC2)cc1 | 0.79
CCOc1cc2c(cc1OCC)C1C(C(=O)Nc3cccc(C(F)(F)F)c3)c3ccccc3C(=O)N1CC2 (configuration not stated) | 1
c1cncc(-c2nnc3ccc4ccccc4n23)c1 | 0.36*
CC1CCN(Cc2c(O)ccc3cc(-c4nc5ccccc5s4)c(=O)oc23)CC1 | 1.4
COc1cc(OC)c(NC(=O)Cn2ccc3ccccc3c2=O)cc1Cl | 1.2
CC(C)(C)c1ccc2c(c1)N(CC(=O)NCc1cccs1)C(=O)CO2 | 0.19*
COCCNC(=O)c1ccc2c(c1)N=C(C)c1cc(Cl)ccc1S2 | 1.1
CCOc1cc2[nH]c(=O)n(CCCC(=O)NCc3ccc4c(c3)OCO4)c(=O)c2cc1OCC | 0.99
CCOC(=O)Cn1c(=O)c(-c2ccccc2NCc2ccccc2)nc2ccccc21 | 0.98
CCOc1ccc(-n2nc3ccc(NC(=O)c4cc5ccccc5o4)cc3n2)cc1 | 0.95
COc1ccc(CNc2ccc(-c3nc4cc(C)ccc4s3)cc2)cc1OC | 1.1
Cc1ccc2nc(-c3ccccn3)c(Nc3ccc(C(C)C)cc3)n2c1 | 0.62
COc1ccc(N2Cc3cccc(C(=O)NC4CCCCCC4)c3C2=O)cc1 | 1
Cc1ccc(-c2nc(-c3c[nH]c4ccccc34)[nH]c2-c2ccc(C)cc2)cc1 | 0.37*
COc1ccc(-n2c(-c3ccc(Cl)cc3)cc3c2CC(C)(C)CC3=O)cc1 | 0.88
Cc1ccc2oc(-c3cccc(NC(=O)c4ncn[nH]4)c3)nc2c1 | 0.076*
CC(C)(C)c1ccc2c(c1)N(CC(=O)NCc1ccc3c(c1)OCO3)C(=O)CO2 | 1.1
CC(C)c1ccc(Nc2cc(C(=O)NCCCN3CCCC3=O)c3ccccc3n2)cc1 | 1.2
Cc1ccc(C)c(N2CC(c3nc4ccccc4n3CCOc3ccccc3)CC2=O)c1 (configuration not stated) | 0.7
CCN(CCCNC(=O)CCCN1C(=O)COc2ccc(C)cc21)c1cccc(C)c1 | 0.85
COc1ccc(OC)c(NC2c3ccccc3C(=O)N2c2ccc(Cl)cn2)c1 (configuration not stated) | 0.34*
COc1ccc(OC)c(-c2nc(-c3ccccc3)c(-c3ccccc3)[nH]2)c1 | 0.41*
N#Cc1cccc(NC(=O)NCCCN2CCN(c3cccc(Cl)c3)CC2)c1 | 1.1
Cc1ccccc1NCc1nc2ccccc2n1C | 1
Fc1ccc(-c2nnc3ccc4ccccc4n23)cc1 | 0.87
SMILES | CBX7 AlphaScr
COC(=O)c1c[nH]n2c(NC3CCCCC3)c(-c3ccc(F)cc3)nc12 | 0.55
COc1ccc(-c2cc(C(F)(F)F)nc(NCc3ccc(Cl)cc3)n2)cc1 | 1.3
CN(c1nc(-c2ccccc2)cs1)C1CCS(=O)(=O)C1 (configuration not stated) | 0.96
O=C(CC1Oc2ccccc2NC1=O)Nc1cc(C(F)(F)F)ccc1Cl (configuration not stated) | 1.1
CCN(CC)c1cc(C)c2cc(NC(=O)c3ccccn3)ccc2n1 | 1.1
COc1cccc(CNc2ccc3c(c2)ncn3C(C)(C)C)c1OC | 0.64
Cc1cccc(-c2nc(SCC(=O)Nc3ccc4c(c3)OCO4)c(-c3ccccc3)[nH]2)c1 | 0.78
CCCN1CCN(CCCNC(=O)C2CCCN(c3nc4ccc(OCC)cc4s3)C2)CC1 (configuration not stated) | 1
CCOc1ccc(Nc2nc(-c3c(C)nc4sccn34)cs2)cc1 | 0.67
O=C(NCC1CCCO1)c1csc2c1CCCC2 (configuration not stated) | 1
Cc1[nH]c2c(Cl)ccc(Cl)c2c1CCNC(=O)Cn1nc(C)c2ccccc2c1=O | 1.1
C=CCN(C(=O)Cn1c(SCc2ccc(F)cc2)nc2ccncc21)c1ccccc1 | 0.9
CCCCN(C)S(=O)(=O)c1ccc(C(=O)Nc2nnc(-c3ccccc3Cl)o2)cc1 | 0.91
CCOc1ccc(C(=O)Nc2cccc(-c3nc4ncccc4o3)c2)cc1 | 1.1
CCOc1ccc2nc(NC(=O)C3CCCN(S(=O)(=O)c4cccc5cccnc45)C3)sc2c1 (configuration not stated) | 0.9
COc1ccccc1Nc1nc(-c2ccc(C)cc2)nc2ccccc12 | 1.4
O=C(CN1CCCC1)Nc1c2c(nc3c1CCC3)CCC2 | 0.27*
Cc1ccc(-c2nc(-c3ccccc3)no2)cc1 | 1
CCN(CC)c1ccc(Nc2nc(-c3c(C)nc4cc(C)ccn34)cs2)cc1 | 0.24*
